For one assay, the target named is Albumin (Bos taurus) (UniProt P02769). As to the kind of experiment: compounds binding labelled BSA control protein – biochemical, small-molecule microarray, Alexa647 label, 635/667 nm fluorescence, artefact control for SMM control protein annotation, profiling panel (AID 1118).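 Note: score merges 667 nm emission intensity and signal-to-noise per printed compound spot.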 Particulars: BSA-A647 binding, fluorescence 635 nm, higher = more signal.
Assay [1] can be described thus: probe aXIP binding to arrayed compounds – biochemical, NeuroSMM set, 635/667 nm fluorescence, primary screen (AID 1119).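 Note: probe is the protein aXip251-270 applied at 1 µg/mL to compound-printed slides; binding of probe to printed compounds measured as 667 nm fluorescence plus signal to noise.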 Particulars: small-molecule microarray, higher = more signal, called active from +8 up or from −8 down.
A short description of assay [2]: probe aNOTCH3 binding on compound microarray – biochemical, small-molecule microarray, 635/667 nm fluorescence, primary screen (AID 1120).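 Note: probe is a biotin-tagged antibody raised against NOTCH3 rather than NOTCH3 protein; score merges spot fluorescence near 667 nm with spot signal to noise.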 Conditions: higher = more signal.
Assay [3] in a line: probe aNOTCH2 binding on compound microarray – biochemical, small-molecule microarray, 635/667 nm fluorescence, primary screen (AID 1121).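 Note: score merges feature fluorescence read at 667 nm with its signal to noise.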 Conditions: higher = more signal.
In assay [4] the target is Carbonic anhydrase 2 (Homo sapiens) (UniProt P00918). Nature of the assay: compounds binding carbonic anhydrase 2 – biochemical, small-molecule microarray, Alexa647-labelled CAII, profiling panel (AID 1122). Particulars: CAII-A647 binding fluorescence, higher = more signal.
Assay [5] in a line: COS7 lysate on small-molecule microarray, probe aHis, 635 nm (AID 1123).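 Note: z-score combines 667nm fluorescence intensity with signal-to-noise per printed compound spot.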 Conditions: COS7 cell lysate, fluorescence, higher = more signal.
Assay [6] can be described thus: probe aLAP1 signal on lysate-treated microarray – cell lysate, small-molecule microarray, COS7 lysate, primary screen (AID 1124).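 Note: lysate comes from COS7 cells expressing LAP1 and is applied at 0.3 µg/mL; score merges spot fluorescence near 667 nm with signal-to-noise over triplicate slides.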 Conditions: probe aLAP1, fluorescence, higher = more signal.
In the next assay the test system is Sam68 (KHDRBS1). Nature of the assay: compounds binding KHDRBS1 protein – biochemical, small-molecule microarray, 635 nm fluorescence, primary screen (AID 1125).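 Note: score merges 667 nm channel intensity with signal to noise over triplicate slides.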 Particulars: higher = more signal.
Assay [7] deals with Chordin-like protein 2 (CHRDL2). As to the kind of experiment: compounds binding chordin-like 2 – biochemical, small-molecule microarray, 635 nm fluorescence, primary screen (AID 1126).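 Note: printed compound slides probed with Chrdl2 protein at 4 µg/mL for 1 h at 4 C; score merges 667 nm emission intensity with signal to noise over three replicate slides.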 Particulars: fluorescence 635 nm, higher = more signal.
The target of assay [8] is Concanavalin-A (Canavalia ensiformis) (UniProt P02866). As to the kind of experiment: compounds binding concanavalin A lectin – biochemical, small-molecule microarray, Alexa647 label, 635 nm, artefact control for SMM control protein annotation, primary screen (AID 1127).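 Note: z combines 667 nm emission intensity with signal-to-noise across three replicate slides.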 Particulars: ConA-A647 binding fluorescence, higher = more signal.
Assay [9] can be described thus: compounds binding Alexa647 anti-His antibody – biochemical, small-molecule microarray, 635 nm fluorescence, artefact control for SMM control protein annotation, primary screen (AID 1128).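 Note: score merges feature fluorescence with signal-to-noise for each printed compound spot.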 Particulars: higher = more signal.
Assay [10] deals with Human papillomavirus type 1a E7 protein (residues 1-88). As to the kind of experiment: HPV1a E7 small-molecule binders, primary screen, biochemical, small-molecule microarray, residues 1-88, 635 nm (AID 1129). Particulars: small-molecule microarray binding, fluorescence 635 nm; higher = more signal.
The target of assay [11] is Focal adhesion kinase 1 (Homo sapiens) (UniProt Q05397). As to the kind of experiment: PTK2 protein binding on printed compound slides – biochemical, small-molecule microarray, 635/667 nm fluorescence, BSA, DTT, primary screen (AID 1130).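 Note: composite of spot emission at 667 nm and signal to noise over triplicate slides.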 Conditions: 635 nm fluorescence, higher = more signal.
Assay [12] concerns Fibrinogen (Alexa647-labelled). As to the kind of experiment: Alexa647-fibrinogen binding to printed small molecules – biochemical, small-molecule microarray, 635/667 nm fluorescence, artefact control for SMM control-protein annotation, profiling panel (AID 1131).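 Note: z-score merges 667 nm fluorescence with per-spot signal-to-noise over triplicate slides.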 Particulars: fibrinogen-A647 binding fluorescence, higher = more signal.
Assay [13] deals with Follistatin (Homo sapiens) (UniProt P19883). Nature of the assay: FST protein binding to printed compounds – biochemical, small-molecule microarray, 635/667 nm fluorescence, primary screen (AID 1132). Conditions: 635 nm fluorescence, higher = more signal.
In assay [14] the target is Fibroblast growth factor 2 (Homo sapiens) (UniProt P09038). Nature of the assay: basic fibroblast growth factor binding to printed compounds – biochemical, small-molecule microarray, 635/667 nm fluorescence, primary screen (AID 1133). Conditions: FGF2, fluorescence 635/667, higher = more signal.
The nature of assay [15]: JC-1 mitochondrial potential readout, lung cancer cells – cell-based, A549, JC-1 fluorescence, basal, 24 h, 100 nL, profiling panel (AID 1138).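 Note: A549 lung adenocarcinoma cells under basal conditions with no added stimulus; test concentration not given here.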 Conditions: higher = more signal.
For the next assay, the system named is Lefty1. Nature of the assay: Lefty1 protein binding to printed compounds – biochemical, small-molecule microarray, 635/667 nm fluorescence, primary screen (AID 1139). Conditions: fluorescence 635/667, higher = more signal.
Assay [16] concerns wheat germ agglutinin (Triticum aestivum), Alexa647-labelled. Nature of the assay: Alexa647-WGA lectin binding to printed small molecules – biochemical, small-molecule microarray, 635/667 nm fluorescence, artefact control for SMM control-protein annotation, profiling panel (AID 1140).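 Note: score merges 667 nm feature emission with signal to noise over triplicate slides.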 Conditions: WGA-A647 binding, 635 nm fluorescence, higher = more signal.
The target of assay [17] is Luciferin 4-monooxygenase (Photinus pyralis) (UniProt P08659). As to the kind of experiment: inhibition of purified Photinus pyralis luciferase – biochemical, luminescence, purified enzyme, 2006 set, primary screen (AID 1141).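 Note: cell-free assay with purified firefly luciferase at 100 ng per well in PBS; test concentration not given here.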 Conditions: purified firefly luciferase, SteadyGlo luminescence, 30 min; higher = more signal, called active from +8 up or from −8 down.

Activity calls are given as the source filed them.

Chain of Luciferin 4-monooxygenase (Photinus pyralis) (P08659 whole entry, looked up): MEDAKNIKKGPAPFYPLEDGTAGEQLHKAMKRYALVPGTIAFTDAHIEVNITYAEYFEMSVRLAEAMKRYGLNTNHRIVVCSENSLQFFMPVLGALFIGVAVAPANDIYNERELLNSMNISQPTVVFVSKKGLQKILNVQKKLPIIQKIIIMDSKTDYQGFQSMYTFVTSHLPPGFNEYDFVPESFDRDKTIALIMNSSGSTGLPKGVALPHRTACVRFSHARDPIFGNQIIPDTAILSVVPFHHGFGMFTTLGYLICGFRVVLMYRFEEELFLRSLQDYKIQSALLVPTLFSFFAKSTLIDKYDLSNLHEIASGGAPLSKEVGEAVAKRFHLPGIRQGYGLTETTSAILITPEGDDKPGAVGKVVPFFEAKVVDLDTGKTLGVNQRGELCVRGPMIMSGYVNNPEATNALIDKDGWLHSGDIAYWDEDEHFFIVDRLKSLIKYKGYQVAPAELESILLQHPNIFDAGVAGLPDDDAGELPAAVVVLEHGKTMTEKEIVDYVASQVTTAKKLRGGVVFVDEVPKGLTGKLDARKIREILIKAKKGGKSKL
Chain of Fibroblast growth factor 2 (Homo sapiens) (P09038 whole entry, looked up): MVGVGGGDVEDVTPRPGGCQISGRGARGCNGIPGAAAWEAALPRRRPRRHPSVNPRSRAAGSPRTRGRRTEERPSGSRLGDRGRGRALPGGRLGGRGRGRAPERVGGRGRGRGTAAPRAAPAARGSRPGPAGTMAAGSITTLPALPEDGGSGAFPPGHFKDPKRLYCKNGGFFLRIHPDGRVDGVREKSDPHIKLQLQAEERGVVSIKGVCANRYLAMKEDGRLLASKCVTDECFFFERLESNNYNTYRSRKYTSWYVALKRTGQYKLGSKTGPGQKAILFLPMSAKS
Chain of Concanavalin-A (Canavalia ensiformis) (P02866 whole entry, looked up): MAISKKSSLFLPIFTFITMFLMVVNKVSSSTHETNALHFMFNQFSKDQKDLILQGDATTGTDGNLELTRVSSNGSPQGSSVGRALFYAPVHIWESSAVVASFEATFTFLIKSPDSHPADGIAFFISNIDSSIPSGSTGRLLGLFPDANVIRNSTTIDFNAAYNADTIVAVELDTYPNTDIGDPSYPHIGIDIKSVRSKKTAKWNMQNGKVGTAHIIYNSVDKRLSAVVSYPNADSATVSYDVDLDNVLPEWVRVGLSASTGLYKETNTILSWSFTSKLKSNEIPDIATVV
Chain of Albumin (Bos taurus) (P02769 whole entry, looked up): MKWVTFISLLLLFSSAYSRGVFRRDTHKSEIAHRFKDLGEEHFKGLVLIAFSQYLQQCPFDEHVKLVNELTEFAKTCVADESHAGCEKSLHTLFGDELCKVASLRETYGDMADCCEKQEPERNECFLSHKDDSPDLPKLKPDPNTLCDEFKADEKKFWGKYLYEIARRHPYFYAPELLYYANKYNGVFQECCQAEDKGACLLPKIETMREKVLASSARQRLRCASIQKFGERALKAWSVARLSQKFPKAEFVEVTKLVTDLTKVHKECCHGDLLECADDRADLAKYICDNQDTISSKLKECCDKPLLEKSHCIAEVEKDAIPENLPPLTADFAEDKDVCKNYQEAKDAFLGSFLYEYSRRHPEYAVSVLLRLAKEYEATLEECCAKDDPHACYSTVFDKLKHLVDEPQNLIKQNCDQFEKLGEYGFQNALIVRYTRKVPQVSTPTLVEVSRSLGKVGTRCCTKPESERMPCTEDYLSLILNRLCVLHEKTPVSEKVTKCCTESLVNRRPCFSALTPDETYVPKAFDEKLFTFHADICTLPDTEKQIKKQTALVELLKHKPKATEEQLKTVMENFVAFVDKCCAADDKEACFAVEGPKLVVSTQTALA
Chain of Follistatin (Homo sapiens) (P19883 whole entry, looked up): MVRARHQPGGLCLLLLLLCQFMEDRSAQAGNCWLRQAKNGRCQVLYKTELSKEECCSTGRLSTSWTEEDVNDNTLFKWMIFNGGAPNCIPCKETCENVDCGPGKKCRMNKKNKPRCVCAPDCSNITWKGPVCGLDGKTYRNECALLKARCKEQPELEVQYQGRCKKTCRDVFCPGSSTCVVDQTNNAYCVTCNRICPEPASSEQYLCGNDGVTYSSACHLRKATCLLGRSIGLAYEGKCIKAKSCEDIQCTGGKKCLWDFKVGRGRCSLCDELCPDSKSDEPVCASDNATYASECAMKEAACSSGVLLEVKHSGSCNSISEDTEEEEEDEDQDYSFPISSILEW
Chain of Focal adhesion kinase 1 (Homo sapiens) (Q05397 whole entry, looked up): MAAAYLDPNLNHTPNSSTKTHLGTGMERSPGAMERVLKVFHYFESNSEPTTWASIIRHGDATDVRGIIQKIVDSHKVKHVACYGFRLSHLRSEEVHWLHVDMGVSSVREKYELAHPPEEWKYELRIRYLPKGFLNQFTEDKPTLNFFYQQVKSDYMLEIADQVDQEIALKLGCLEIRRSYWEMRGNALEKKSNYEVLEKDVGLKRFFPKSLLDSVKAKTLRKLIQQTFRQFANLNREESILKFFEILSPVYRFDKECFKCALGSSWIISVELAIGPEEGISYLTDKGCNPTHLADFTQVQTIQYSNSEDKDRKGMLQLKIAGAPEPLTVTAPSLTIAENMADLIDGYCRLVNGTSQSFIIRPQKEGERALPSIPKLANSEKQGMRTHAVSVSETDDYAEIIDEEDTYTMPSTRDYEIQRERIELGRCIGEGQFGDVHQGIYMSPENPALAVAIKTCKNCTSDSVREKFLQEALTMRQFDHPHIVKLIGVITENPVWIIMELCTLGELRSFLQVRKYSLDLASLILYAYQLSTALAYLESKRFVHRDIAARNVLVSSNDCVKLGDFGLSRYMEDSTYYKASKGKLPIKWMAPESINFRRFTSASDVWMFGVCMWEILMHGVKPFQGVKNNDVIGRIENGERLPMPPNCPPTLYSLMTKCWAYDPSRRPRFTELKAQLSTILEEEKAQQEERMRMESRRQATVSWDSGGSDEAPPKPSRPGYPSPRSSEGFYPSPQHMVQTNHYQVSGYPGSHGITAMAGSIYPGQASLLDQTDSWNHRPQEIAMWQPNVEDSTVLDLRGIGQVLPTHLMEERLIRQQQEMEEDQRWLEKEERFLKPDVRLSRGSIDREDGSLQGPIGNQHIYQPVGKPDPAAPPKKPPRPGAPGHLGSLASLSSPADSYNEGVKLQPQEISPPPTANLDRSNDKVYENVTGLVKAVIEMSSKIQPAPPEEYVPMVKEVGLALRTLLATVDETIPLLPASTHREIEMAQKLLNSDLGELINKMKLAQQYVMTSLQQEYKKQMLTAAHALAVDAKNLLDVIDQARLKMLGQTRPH

On to `CCOC(=O)[C@H](CC(C)C)NC(=O)CCC1CC(OC(=O)NCCc2ccc(F)cc2)CC2(CCCC(COC(=O)NCCOC)O2)O1` (stereo not given in full), for which the composite z-score with Albumin (Bos taurus) was 0.502; in assay [2], -0.0573; in assay [3], -0.171; in assay [4], 0.0663; in [5], 0.5; in [6] it was 0.417. For the same compound, the composite z-score was 1.29 in the assay on Sam68 (KHDRBS1); 0.515 in [7]; 0.646 in assay [8]; 0.917 in assay [9]; 1.04 in assay [10]; 0.318 in [11]. Moreover, the composite z-score in [12] was 0.416; in assay [13], 0.839; in assay [14] it was 1.18; in the assay with Lefty1 it was 0.955; in [16], 0.829. The composite Z-score in assay [1] was 0.795 (inactive). The z-score in assay [15] was -0.382; in [17], 0.958 (inactive).
Take `C#CCCCON=C1C[C@@H](O)[C@@H](O)[C@@H]2[C@@H]3C(=O)N(CC)C(=O)[C@@H]3CC[C@H]12`: the composite z-score with Albumin (Bos taurus) was -0.0021; in assay [2], -0.118; in assay [3] it was -0.148; in assay [4], 0.728; in assay [5], 1.35; in [6], 0.187. The composite z-score is 0.866 in the assay on Sam68 (KHDRBS1); -0.0382 in assay [7]; -0.357 in [8]; 1.93 in [9]; 0.286 in assay [10]; -0.442 in [11]. In addition, the composite z-score is 0.636 in [12]; -0.473 in assay [13]; -0.0374 in [14]; 0.162 in the assay with Lefty1; 1.07 in assay [16]. Besides, the composite Z-score in assay [1] is 0.52 (inactive). Moreover, the figures for the z-score in assay [15] and in assay [17] were -0.27 and 0.0384 (inactive), respectively.
Turning to `CC(=O)OC[C@H]1O[C@@H](ON=C2[C@H]3CCn4c(=O)n(-c5ccccc5)c(=O)n4[C@H]3[C@H](O)[C@@H]3O[C@H]23)[C@H](OC(C)=O)[C@@H](OC(C)=O)[C@@H]1OC(C)=O`, the composite z-score was 0.0931 with Albumin (Bos taurus); 0.086 in assay [2]; -0.186 in [3]; 0.541 in assay [4]; 1.09 in [5]; 0.0273 in assay [6]. Also, the composite z-score was 1.07 in the assay on Sam68 (KHDRBS1); 0.544 in [7]; 0.339 in [8]; 1.66 in [9]; 0.894 in assay [10]; -0.144 in assay [11]. In addition, the composite z-score in assay [12] came out at 0.8; in [13] it was 0.419; in [14], 0.431; in the assay with Lefty1, 0.413; in [16], 0.169. Further, the composite Z-score in [1] was 0.0029 (inactive). For the same compound, the z-score was 0.188 in [15] and 0.939 (inactive) in assay [17].
`CC(CCC(=O)OC[C@H]1O[C@H](C#Cc2ccccc2)C=C[C@@H]1Oc1ccc(C)cc1)=NOC(C)CN1CCCCc2nc(C)c(C)cc21` (stereo not given in full): the composite z-score was 0.473 with Albumin (Bos taurus); -0.0377 in [2]; 0.161 in assay [3]; 0.346 in [4]; 0.938 in assay [5]; 0.214 in [6]. In addition, the composite z-score in the assay on Sam68 (KHDRBS1) was 0.313; in assay [7], -0.168; in assay [8], -0.207; in [9] it was -0.578; in [10] it was 0.203; in [11] it was 0.603. For the same compound, the composite z-score in [12] was -0.626; in assay [13], -0.463; in assay [14] it was -0.426; with Lefty1 it was -0.034; in assay [16], 0.222. For the same compound, in assay [1], the composite Z-score was 1.48 (inactive). The z-score was 0.856 in assay [15] and 1.08 (inactive) in assay [17].
In the case of `COc1ccc(OC[C@@H](CO)OC)cc1`, the composite z-score with Albumin (Bos taurus) was -0.151; in assay [2], -0.0865; in assay [3], -0.118; in assay [4], -0.148; in assay [5], -0.206; in [6], -0.295. For the same compound, the composite z-score stood at 0.14 in the assay with Sam68 (KHDRBS1); 0.175 in assay [7]; 0.0261 in [8]; 0.324 in assay [9]; 0.0896 in assay [10]; 0.172 in assay [11]. For the same compound, the composite z-score in assay [12] is 0.227; in assay [13], 0.649; in assay [14] it was 0.205; in the assay with Lefty1 it was 0.356; in [16], -0.254. For the same compound, the composite Z-score in assay [1] is 0.675 (inactive). Moreover, the z-score is 0.754 in assay [15] and -0.531 (inactive) in assay [17].
